Measured values from PubChem BioAssay (NCATS).
Inconclusive results are not listed. Active and inactive are the calls of the source. Unless noted, calls follow the shape of the dose curve; as a rule, active = well fitted curve in the direction sought with a large enough effect; inconclusive = small, poorly fitted or top-dose-only effect, or another doubt; inactive = no such curve, though single readings can be large; an effect the other way counts as inactive or inconclusive.

Legend:
[1] = Stat Signaling Pathway (AID 446; active = well fitted curve in either direction with a large enough effect, not every such curve was filed as active;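 also: ME-180 cervical cancer cells given 40 pM IL-6 alongside compound; SIE-controlled beta-lactamase reporter measured as 460/530 nm FRET emission ratio; % is scaled to controls: 0 for no effect and ±100 for the full control effect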); conditions: ME-180 (cervical carcinoma) SIE beta-lactamase reporter, IL-6 stimulated, 5 h; at 7.69 µM (top of the series) unless noted
Method in brief: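 FRET read-out (405 nm excitation, 460/530 nm emission) of a beta-lactamase reporter under a STAT-inducible element in ME-180 cervical carcinoma cells. Cells with compound receive 40 pM IL-6 for 5 h. Values are normalised to AC90 stimulation and AC90 JAK-inhibitor controls.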

[2] = molecular target: Glucocorticoid receptor (Homo sapiens) (UniProt P04150); test: GR-EFC Redistribution (AID 451; calls by dose curve; also: potency is read from the fitted curve at half-maximal effect); conditions: CHO-K1 GR-EFC translocation, beta-gal luminescence, 2 h
Chain of Glucocorticoid receptor (Homo sapiens) (P04150 whole entry, looked up, the tested form may be a part): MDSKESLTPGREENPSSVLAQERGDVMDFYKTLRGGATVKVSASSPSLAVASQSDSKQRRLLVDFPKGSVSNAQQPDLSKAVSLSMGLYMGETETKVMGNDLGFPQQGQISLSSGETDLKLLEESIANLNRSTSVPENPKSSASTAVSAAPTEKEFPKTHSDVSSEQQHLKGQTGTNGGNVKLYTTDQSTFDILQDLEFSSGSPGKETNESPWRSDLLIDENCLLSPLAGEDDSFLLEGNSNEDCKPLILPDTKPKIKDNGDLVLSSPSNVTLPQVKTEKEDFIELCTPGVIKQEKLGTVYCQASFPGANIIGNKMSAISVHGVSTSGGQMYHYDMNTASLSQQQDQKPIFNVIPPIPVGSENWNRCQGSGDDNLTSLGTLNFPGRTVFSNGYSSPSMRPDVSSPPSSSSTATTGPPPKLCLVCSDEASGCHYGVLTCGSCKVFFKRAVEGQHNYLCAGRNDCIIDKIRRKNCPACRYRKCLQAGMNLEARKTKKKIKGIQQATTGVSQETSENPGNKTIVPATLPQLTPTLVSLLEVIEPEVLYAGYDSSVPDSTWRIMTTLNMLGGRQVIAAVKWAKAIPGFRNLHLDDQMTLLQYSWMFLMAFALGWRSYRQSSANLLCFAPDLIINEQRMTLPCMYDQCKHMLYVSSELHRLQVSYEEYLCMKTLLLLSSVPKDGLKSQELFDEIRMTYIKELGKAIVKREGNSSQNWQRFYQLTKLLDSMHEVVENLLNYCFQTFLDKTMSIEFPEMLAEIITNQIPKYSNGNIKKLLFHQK
Method in brief: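 CHO-K1 cells expressing nuclear EA and GR-ED fragments of b-gal; compounds titrated up to 46 uM final, 2 h at 37 C. GR nuclear translocation read as complemented b-gal luminescence after 1 h RT detection.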

[3] = molecular target: Mitogen-activated protein kinase 10 (Mus musculus) (UniProt Q61831); test: JNK3 AlphaScreen Assay (AID 530; active = well fitted curve in either direction with a large enough effect, not every such curve was filed as active;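 also: kinase came from lysate of stimulated human HepG2 cells; signal reports phosphorylation of biotinylated GST-cJun 1-79 at Ser73 with 10 µM ATP; % is scaled to controls: 0 for no effect and ±100 for the full control effect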); conditions: JNK3 lysate, c-Jun phosphorylation; series mostly up to 57.1 µM
Method in brief: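 HepG2 lysate (IL-1b/TNFa pre-activated) + biotin-GST-cJun 1-79 + anti-pSer73 cJun; cpd titration, 15 min RT; ATP 10 uM start; Tris pH 7.6, MgCl2, DTT, vanadate; beads in EDTA buffer; AlphaScreen.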

[4] = molecular target: 3',5'-cyclic-AMP phosphodiesterase 4B (Homo sapiens) (UniProt Q07343); test: qHTS Assay for Inhibitors of PDE-IV (AID 607; active = well fitted activation curve with a large enough effect in the main read-out, with a control signal flat, not every such curve was filed as active; also: % of control where 0% means no effect); conditions: HEK293 ACTOne CNG channel cells, membrane potential fluorescence; series mostly up to 22.9 µM
Method in brief: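 Cell-based read-out of cAMP via a modified cyclic nucleotide-gated channel and membrane potential dye (535/590 nm) in HEK293 cells expressing PDE4 endogenously. Compounds tested up to 22.9 uM final; 100 uM RO 20-1724 reference.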

[5] = molecular target: Cytochrome P450 2C9 (Homo sapiens) (UniProt P11712); test: qHTS Assay for Inhibitors and Substrates of Cytochrome P450 2C9 (AID 883); conditions: recombinant CYP2C9, luciferin-H luminescence, 60 min; series mostly up to 57.1 µM; also: % is scaled to controls: 0 for no effect and ±100 for the full control effect; nearly all actives have a fitted effect of over 60% in size
Chain of Cytochrome P450 2C9 (Homo sapiens) (P11712 whole entry, looked up): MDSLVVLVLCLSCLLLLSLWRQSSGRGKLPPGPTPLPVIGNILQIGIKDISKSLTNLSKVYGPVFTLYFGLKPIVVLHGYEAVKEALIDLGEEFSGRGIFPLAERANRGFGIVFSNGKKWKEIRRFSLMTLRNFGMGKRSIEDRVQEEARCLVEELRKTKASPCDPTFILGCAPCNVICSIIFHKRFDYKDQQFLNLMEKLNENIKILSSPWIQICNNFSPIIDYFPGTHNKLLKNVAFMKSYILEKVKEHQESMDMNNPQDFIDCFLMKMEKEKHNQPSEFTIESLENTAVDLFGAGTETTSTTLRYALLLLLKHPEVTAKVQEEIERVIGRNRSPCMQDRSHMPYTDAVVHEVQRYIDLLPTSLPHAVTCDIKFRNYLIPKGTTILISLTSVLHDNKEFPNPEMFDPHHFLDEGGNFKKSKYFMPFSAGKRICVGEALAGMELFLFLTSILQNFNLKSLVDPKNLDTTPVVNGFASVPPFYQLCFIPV
Method in brief: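 Human CYP2C9 (10nM) with Luciferin-H at 100uM (its KM) in 25mM KPO4; compound preincubated 10 min at 37C, then NADPH regeneration for 60 min at 37C. Luciferin read by luminescence after detection reagent; normalized to 57uM sulphaphenazole as full inhibition.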

[6] = molecular target: Cytochrome P450 3A4 (Homo sapiens) (UniProt P08684); test: qHTS Assay for Activators of Cytochrome P450 3A4 (AID 885); conditions: recombinant CYP3A4, Luciferin-PPXE luminescence, 60 min; series mostly up to 57.1 µM; also: nearly all actives have a fitted effect of over 65% in size
Chain of Cytochrome P450 3A4 (Homo sapiens) (P08684 whole entry, looked up): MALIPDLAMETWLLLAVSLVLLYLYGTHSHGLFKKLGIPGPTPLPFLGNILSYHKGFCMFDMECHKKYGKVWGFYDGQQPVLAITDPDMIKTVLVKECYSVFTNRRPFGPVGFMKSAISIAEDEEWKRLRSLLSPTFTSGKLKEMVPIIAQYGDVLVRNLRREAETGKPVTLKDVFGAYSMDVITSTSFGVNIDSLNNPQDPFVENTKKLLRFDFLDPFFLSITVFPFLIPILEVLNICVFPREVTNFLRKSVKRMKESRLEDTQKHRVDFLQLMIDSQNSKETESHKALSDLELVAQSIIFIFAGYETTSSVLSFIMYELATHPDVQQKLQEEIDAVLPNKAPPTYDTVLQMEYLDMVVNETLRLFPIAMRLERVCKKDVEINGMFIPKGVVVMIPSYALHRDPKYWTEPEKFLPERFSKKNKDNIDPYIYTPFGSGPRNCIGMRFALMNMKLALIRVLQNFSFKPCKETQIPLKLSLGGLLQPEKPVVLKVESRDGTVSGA
Method in brief: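 Luminescent readout of luciferin formed from 25 uM Luciferin-PPXE (KM level) by 20 nM CYP3A4 in 200 mM KPO4, with 60 min NADPH-driven reaction at room temperature after 10 min compound exposure. Ketoconazole (57 uM) defined 100% inhibition.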

[7] = Primary qHTS for small molecule stabilizers of the endoplasmic reticulum resident proteome: Secreted ER Calcium Modulated Protein (SERCaMP) assay (AID 1508630); conditions: SH-SY5Y GLuc-SERCaMP (Gaussia luciferase released on ER calcium loss) secretion, thapsigargin, luminescence; series mostly up to 38.4 µM; also: % is scaled to controls: 0 for no effect and ±100 for the full control effect
Method in brief: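 The SH-SY5Y reporter protocol was run at 3 concentrations up to 38.3 uM (primary) or 11 concentrations (follow-up): 16 h compound, 100 nM thapsigargin for 4 h, then extracellular luciferase luminescence.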

[8] = molecular target: Cytochrome P450 3A4 (Homo sapiens) (UniProt P08684); test: qHTS Assay for Inhibitors and Substrates of Cytochrome P450 3A4 (AID 884); conditions: recombinant CYP3A4, Luciferin-PPXE luminescence; series mostly up to 57.1 µM; also: nearly all actives have a fitted effect of over 50% in size; also: potency is read from the fitted curve at half-maximal effect; as to activity change, negative = inhibition: % is scaled to controls: 0 for no effect and ±100 for the full control effect
Method in brief: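 Luminescent readout of luciferin produced by CYP3A4 (20 nM) dealkylation of Luciferin-PPXE, 25 uM (its KM). NADPH-driven reaction ran 60 min at RT after 10 min compound preincubation; data scaled to 57 uM ketoconazole as 100% inhibition.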

[9] = Confirmation and Secondary Assay for Modulators of Hemoglobin Beta Chain Splicing at IVS2 705 locus (AID 930); conditions: HeLa EGFP-705 splicing reporter, GFP fluorescence, 48 h; series mostly up to 38.3 µM;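 also: HeLa cells stably expressing the EGFP-705 splicing reporter; GFP fluorescence per well restored by corrected splicing of the IVS2-705 intron in EGFP; % of control where 0% means no effect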
Method in brief: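 Per-well GFP, captured at 1 x 8 µm resolution with 488 nm excitation, served as the read-out for HeLa EGFP-705 cells incubated 2 days with test compound versus DMSO.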

[10] = qHTS Assay for Lipid Storage Modulators (AID 1519; calls by dose curve); conditions: Drosophila S3 cells, BODIPY lipid droplet/cell ratio, laser cytometry, cells loaded with oleic acid; for activity change, negative = inhibition: at 57.5 µM (top of the series)
Method in brief: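 Cells seeded at 5,000 per well were treated with compounds over a concentration series and loaded with oleic acid (400 uM, as added). Lipid droplet fluorescence (488 nm excitation, 500-530 nm channel) was read by laser-scanning cytometry and normalized to 20 uM Triacsin C.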

[11] = molecular target: Cytochrome P450 2D6 (Homo sapiens) (UniProt P10635); test: Cytochrome P450 family 2 subfamily D member 6 (CYP2D6) small molecule antagonists: luciferase biochemical (cell-free) qHTS assay (AID 1645840; active = well fitted curve in the direction sought with a large enough effect in the repeat runs; an effect the other way counts as inactive or inconclusive; also: % is scaled to controls: 0 for no effect and ±100 for the full control effect; nearly all actives have a fitted effect of over 55% in size); conditions: P450-Glo CYP2D6 enzyme, luciferin luminescence, 1 h; series mostly up to 57.4 µM
Chain of Cytochrome P450 2D6 (Homo sapiens) (P10635 whole entry, looked up): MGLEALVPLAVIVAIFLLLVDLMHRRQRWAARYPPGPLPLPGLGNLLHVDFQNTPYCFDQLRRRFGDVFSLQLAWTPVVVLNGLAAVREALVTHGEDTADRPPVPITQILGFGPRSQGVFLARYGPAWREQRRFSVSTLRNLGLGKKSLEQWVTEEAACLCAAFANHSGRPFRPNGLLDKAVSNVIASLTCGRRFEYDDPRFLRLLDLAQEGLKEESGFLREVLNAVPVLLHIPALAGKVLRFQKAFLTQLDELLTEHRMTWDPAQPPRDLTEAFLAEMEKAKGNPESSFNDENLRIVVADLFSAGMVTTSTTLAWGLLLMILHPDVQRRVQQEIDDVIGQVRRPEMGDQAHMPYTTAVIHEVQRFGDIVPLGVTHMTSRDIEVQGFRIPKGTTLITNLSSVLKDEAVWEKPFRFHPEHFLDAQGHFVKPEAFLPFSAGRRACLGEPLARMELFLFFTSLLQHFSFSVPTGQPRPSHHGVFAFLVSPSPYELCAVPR
Method in brief: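 P450-Glo CYP2D6 system: proluciferin substrate converted by enzyme to luciferin, read by luminescence proportional to activity. Enzyme-substrate mix with compound 10 min at room temperature, then NADPH regeneration 1 h before detection reagent.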

[12] = molecular target: Cytochrome P450 2C9 (Homo sapiens) (UniProt P11712); test: Cytochrome P450 family 2 subfamily C member 9 (CYP2C9) small molecule antagonists: luciferase biochemical (cell-free) qHTS assay (AID 1645842; active = well fitted curve in the direction sought with a large enough effect in the repeat runs; an effect the other way counts as inactive or inconclusive; also: % is scaled to controls: 0 for no effect and ±100 for the full control effect; nearly all actives have a fitted effect of over 55% in size); conditions: P450-Glo CYP2C9 enzyme assay, luciferin luminescence; series mostly up to 57.4 µM
Method in brief: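 P450-Glo CYP2C9 system: proluciferin substrate with enzyme in mix containing 0.4% BSA, 10 min at room temperature, then NADPH regeneration solution added and incubated 1 h at 37C. Detection reagent stopped reaction; luminescence read after 20 min as RLU.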

[13] = molecular target: Rap guanine nucleotide exchange factor 3 (Homo sapiens) (UniProt O95398); test: Confirmatory qHTS for antagonist of cAMP-regulated guanine nucleotide exchange factor 3 (EPAC1) (AID 1645880); conditions: EPAC1 Rap1B-BODIPY-GDP exchange, fluorescence; series mostly up to 115 µM; also: nearly all actives have a fitted effect of over 55% in size; also: potency is read from the fitted curve at half-maximal effect;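 as to activity, negative = inhibition: plate controls were DMSO only for no effect and full effect of the ATA control for full effect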
Chain of Rap guanine nucleotide exchange factor 3 (Homo sapiens) (O95398 whole entry, looked up): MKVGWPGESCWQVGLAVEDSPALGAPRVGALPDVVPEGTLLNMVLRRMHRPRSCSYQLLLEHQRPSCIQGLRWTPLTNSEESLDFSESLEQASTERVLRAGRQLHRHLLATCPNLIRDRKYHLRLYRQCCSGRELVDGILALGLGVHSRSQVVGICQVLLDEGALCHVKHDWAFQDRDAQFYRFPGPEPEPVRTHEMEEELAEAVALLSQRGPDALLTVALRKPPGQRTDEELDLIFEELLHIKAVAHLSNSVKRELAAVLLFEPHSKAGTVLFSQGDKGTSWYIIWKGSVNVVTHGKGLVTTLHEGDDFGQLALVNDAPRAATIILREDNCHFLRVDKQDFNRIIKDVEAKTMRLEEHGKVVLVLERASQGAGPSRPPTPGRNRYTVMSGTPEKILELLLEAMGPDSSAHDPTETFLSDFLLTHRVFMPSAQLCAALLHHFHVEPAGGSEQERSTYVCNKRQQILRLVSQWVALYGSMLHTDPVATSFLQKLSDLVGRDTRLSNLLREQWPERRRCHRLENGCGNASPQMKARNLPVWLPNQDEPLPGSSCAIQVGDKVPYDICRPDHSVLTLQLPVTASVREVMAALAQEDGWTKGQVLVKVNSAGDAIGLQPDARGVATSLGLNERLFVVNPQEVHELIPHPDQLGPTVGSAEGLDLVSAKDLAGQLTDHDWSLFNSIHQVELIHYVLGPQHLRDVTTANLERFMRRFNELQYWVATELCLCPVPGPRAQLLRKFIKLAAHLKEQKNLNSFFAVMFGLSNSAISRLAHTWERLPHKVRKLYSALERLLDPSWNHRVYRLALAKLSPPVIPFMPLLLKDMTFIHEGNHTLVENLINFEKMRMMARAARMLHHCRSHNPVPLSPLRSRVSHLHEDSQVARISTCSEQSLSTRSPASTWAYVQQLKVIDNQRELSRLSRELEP
Method in brief: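 Released BODIPY-GDP fluoresces less than Rap1-bound BODIPY-GDP; the signal is followed at 480/540 nm at 5-min intervals over 30 min, after 5 min at room temperature. Reactions contain 100 nM EPAC1, 250 nM RAP1B-BODIPY-GDP and 50 uM GDP; results are normalized to ATA and DMSO.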

[14] = molecular target: Rap guanine nucleotide exchange factor 3 (Homo sapiens) (UniProt O95398); test: Confirmatory qHTS for agonist of cAMP-regulated guanine nucleotide exchange factor 3 (EPAC1) (AID 1645881); conditions: EPAC1 Rap1B BODIPY-GDP exchange fluorescence; series mostly up to 154 µM;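 also: EPAC1 catalysed release of BODIPY-GDP from Rap1B seen as fluorescence loss; 100% = effect of cAMP agonist control; nearly all actives have a fitted effect of over 75% in size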
[15] = molecular target: Rap guanine nucleotide exchange factor 4 (Homo sapiens) (UniProt Q8WZA2); test: Confirmatory qHTS for agonist of cAMP-regulated guanine nucleotide exchange factor 4 (EPAC2) (AID 1645884); conditions: EPAC2 GEF activity, Rap1B-BODIPY-GDP fluorescence; series mostly up to 154 µM;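 also: nucleotide exchange releases bodipy-GDP from Rap1 and this lowers its fluorescence; % is scaled to controls: 0 for no effect and ±100 for the full control effect; nearly all actives have a fitted effect of over 65% in size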
Chain of Rap guanine nucleotide exchange factor 4 (Homo sapiens) (Q8WZA2 whole entry, looked up): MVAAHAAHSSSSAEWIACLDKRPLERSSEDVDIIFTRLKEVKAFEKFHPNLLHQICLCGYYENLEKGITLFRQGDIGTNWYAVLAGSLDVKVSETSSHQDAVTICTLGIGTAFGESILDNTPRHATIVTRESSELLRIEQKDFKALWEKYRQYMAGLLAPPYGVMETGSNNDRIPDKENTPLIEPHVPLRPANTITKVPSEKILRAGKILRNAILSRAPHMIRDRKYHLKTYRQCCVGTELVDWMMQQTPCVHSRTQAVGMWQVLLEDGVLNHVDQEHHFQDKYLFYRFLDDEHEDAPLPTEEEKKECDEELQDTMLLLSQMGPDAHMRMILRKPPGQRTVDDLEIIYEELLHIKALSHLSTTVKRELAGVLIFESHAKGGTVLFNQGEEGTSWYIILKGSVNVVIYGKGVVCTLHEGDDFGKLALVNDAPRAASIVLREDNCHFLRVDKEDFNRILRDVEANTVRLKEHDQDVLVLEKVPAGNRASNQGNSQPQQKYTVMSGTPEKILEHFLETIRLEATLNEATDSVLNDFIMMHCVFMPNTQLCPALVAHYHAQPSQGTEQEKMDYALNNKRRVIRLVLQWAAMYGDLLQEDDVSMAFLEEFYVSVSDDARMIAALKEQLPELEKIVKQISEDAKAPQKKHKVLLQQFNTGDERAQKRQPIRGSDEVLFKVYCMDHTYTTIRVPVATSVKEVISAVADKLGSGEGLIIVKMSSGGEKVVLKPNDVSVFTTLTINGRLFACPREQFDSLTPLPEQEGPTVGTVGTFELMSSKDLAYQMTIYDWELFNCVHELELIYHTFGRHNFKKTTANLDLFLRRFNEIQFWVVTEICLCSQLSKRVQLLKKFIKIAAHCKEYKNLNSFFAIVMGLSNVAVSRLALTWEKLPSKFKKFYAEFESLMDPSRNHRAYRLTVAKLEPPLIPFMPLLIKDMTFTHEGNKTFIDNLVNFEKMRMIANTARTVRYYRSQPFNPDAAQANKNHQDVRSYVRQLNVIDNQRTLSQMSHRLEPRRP

[16] = molecular target: Rap guanine nucleotide exchange factor 4 (Homo sapiens) (UniProt Q8WZA2); test: Confirmatory qHTS for antagonist of cAMP-regulated guanine nucleotide exchange factor 4 (EPAC2) (AID 1645885); conditions: EPAC2 Rap1B-BODIPY-GDP exchange fluorescence, biochemical; series mostly up to 114 µM; also: nearly all actives have a fitted effect of over 25% in size; also: potency is read from the fitted curve at half-maximal effect
[17] = molecular target: Cytochrome P450 1A2 (Homo sapiens) (UniProt P05177); test: p450-cyp1a2 (AID 410; calls by dose curve; also: potency is read from the fitted curve at half-maximal effect); conditions: recombinant CYP1A2, luciferin-ME demethylation, luminescence; series mostly up to 57 µM
Chain of Cytochrome P450 1A2 (Homo sapiens) (P05177 whole entry, looked up): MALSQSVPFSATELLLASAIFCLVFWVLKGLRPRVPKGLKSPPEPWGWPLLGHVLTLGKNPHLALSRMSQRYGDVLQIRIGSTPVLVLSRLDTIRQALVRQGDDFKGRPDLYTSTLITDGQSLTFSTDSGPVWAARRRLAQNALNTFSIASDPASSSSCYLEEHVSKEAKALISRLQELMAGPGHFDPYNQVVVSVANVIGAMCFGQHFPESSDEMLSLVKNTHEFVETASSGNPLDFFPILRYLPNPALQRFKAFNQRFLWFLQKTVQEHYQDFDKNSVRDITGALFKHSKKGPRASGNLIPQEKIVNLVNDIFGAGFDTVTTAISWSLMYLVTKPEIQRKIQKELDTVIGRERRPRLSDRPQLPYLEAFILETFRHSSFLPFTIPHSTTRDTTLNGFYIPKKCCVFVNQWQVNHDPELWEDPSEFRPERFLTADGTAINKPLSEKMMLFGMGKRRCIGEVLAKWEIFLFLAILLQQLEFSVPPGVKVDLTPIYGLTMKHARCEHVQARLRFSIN
Method in brief: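 20nM CYP1A2, 100uM Luciferin-ME (=Km), 100mM KPO4; cpd 10 min RT; +NADPH regen, 60 min RT; stop/detect 20 min; luminescence. Normalized to furafylline 57 uM = full inhibition.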

[18] = molecular target: Glucocorticoid receptor (Homo sapiens) (UniProt P04150); test: GR-GFP Redistribution (AID 450;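 active = compounds whose dose series gives a full or clear partial fitted curve of increased nuclear translocation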; also: potency is read from the fitted curve at half-maximal effect); conditions: U2OS GR-GFP nuclear translocation, laser cytometry, 2 h
[19] = molecular target: DNA dC->dU-editing enzyme APOBEC-3G (Homo sapiens) (UniProt Q9HC16); test: qHTS for inhibitors of Vif-A3G interactions: Validation (AID 588379); conditions: Vif-A3G protein interaction assay; series mostly up to 46.1 µM; also: 0% is about no effect
Method in brief: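 Yellow fluorescence (Ex 488, Em 500-530) of Vif-coexpressing HeLa A3G-eYFP cells, scanned by Acumen cytometer, reports blocked A3G degradation. Cells plated at 700/well overnight at 37 deg C before compound addition, then a further overnight compound incubation at 37 deg C.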

[20] = molecular target: Rap guanine nucleotide exchange factor 3 (Homo sapiens) (UniProt O95398); test: Counterscreen qHTS for antagonist of cAMP-regulated guanine nucleotide exchange factor 3 (EPAC1) (AID 1645888); conditions: Rap1B-BODIPY-GDP nucleotide exchange, fluorescence; series mostly up to 154 µM; also: % of control where 0% means no effect
Method in brief: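 Rap1B–BODIPY-GDP (250 nM) with 50 uM GDP; compounds pin-transferred to 9.74 nM–152 uM final (activator) or from 7.32 nM upwards (inhibitor). Fluorescence Ex/Em 480/540 nm read at 5 and 30 min, then after adding cAMP or buffer, at room temperature.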

[21] = measured here: cell count channel max response
[22] = measured here: lipid channel max response

CC(C)CN1CCCC2(CCN(C(=O)c3ccco3)CC2)C1
inactive: activity, negative = inhibition [1] 2.64% | Potency [2] > 46 µM | Potency [3] | Potency [4] | Potency [5] | Potency [6] | outcome [7]

NC(Cc1ccc(O)c(O)c1)C(=O)O (stereo unspecified)
20.4%: max response [10, 22]
inactive: Potency [8] | outcome [9] | activity change, negative = inhibition [10] 11.6% | Potency [11] | Potency [12] | Potency [14] | Potency [15]
active: Potency [13] 1.4 µM | Potency [16] 44.1 µM
4.16%: max response [10, 21]

CCCNC(=O)N1N=C(c2ccc(N)cc2)c2cc3c(cc2[C@H]1C)OCO3
inactive: Potency [18] > 46 µM | Potency [2] > 46 µM | Potency [6] | outcome [19] | outcome [7]
active: Potency [17] 3.98 µM | Potency [8] 1.26 µM

C=CCc1ccc(OC(=O)c2ccccc2)c(OC)c1
5.85%: max response [10, 21]
inactive: Potency [6] | outcome [9] | activity change, negative = inhibition [10] 6.62% | Potency [13] | Potency [14] | Potency [15] | activity change, negative = inhibition [16] -4.91% [at 12.7 µM] | activity change, negative = inhibition [20] -3.32% [at 30.8 µM]
active: Potency [8] 5.01 µM
15.6%: max response [10, 22]
